From PubChem BioAssay (Tox21)
Inconclusive results are not listed. Where a call stands in place of a potency, no number is given. The source holds several records for some structures; these can differ, active in one and inactive in another. Calls of active or inactive are those of the source. Calls come from the whole dose curve; as a rule, active = well fitted cell-killing curve with a large enough effect in the repeat runs; inconclusive = weak or mixed curves, or effect the other way; inactive = no such curve, though single readings can be large or run the other way.

experiment: qHTS assay to identify small molecule agonists of the estrogen receptor alpha (ER-alpha) signaling pathway in the presence of an antagonist - cell viability counter screen (AID 1259386); conditions: VM7Luc4E2 viability, CellTiter-Fluor fluorescence, 22 h; series mostly up to 92.4 µM; activity change, negative = cytotoxicity: at the top concentration;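 note: cells exposed to compounds for 22 h at 37 °C before the viability read; nearly all actives have a fitted effect of over 30% in size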
Source text: National Center for Advancing Translational Sciences [NCATS]
NIH Chemical Genomics Center [NCGC]
U.S. Environmental Protection Agency [EPA]
National Institutes of Environmental Health Sciences [NIEHS]
National Toxicology Program [NTP]
U.S. Food and Drug Administration [FDA]
Estrogen receptor (ER), a member of nuclear hormone receptor plays an important role in development, metabolic homeostasis and reproduction. Two subtypes of ER, ER-alpha and ER-beta, have similar expression patterns with some uniqueness in both types. Endocrine disrupting chemicals (EDCs) and their interactions with steroid hormone receptors like ER causes disruption of normal endocrine function. Therefore, it is important to understand the effect of environmental chemicals in ER signaling pathway. For identifying ER agonists, VM7Luc4E2 cell line has been used in the current assay.
VM7Luc4E2 cell line (provided by Denison MS, University of California) endogenously expresses full-length ER-alpha and is stably transfected with a plasmid containing four estrogen responsive elements (ERE) upstream of a luciferase reporter gene. This current screening for measuring luciferase reporter gene activity using VM7Luc4E2 cells against Tox21 10K library collection is a confirmation study on agonist mode screening in presence of ER-antagonist (ICI-182,780) at 10.0nM final concentration. The cytotoxicity of the compounds was tested in parallel by measuring the cell viability using CellTiter-Fluor assay system (Promega, Madison, WI) in the same wells.
Tox21 Assay Protocol Summary:
VM7Luc4E2 cells were cultured in phenol red free assay medium containing 10% charcoal stripped FBS for 5 days prior to the assay. The cells were dispensed at 4,000 cells in 4uL of assay medium per well into white wall/solid-bottom 1536-well plates (Corning Life Sciences, Corning, NY) using a Multidrop Combi (Thermo Fisher Scientific Inc., Waltham, MA) dispenser. After the assay plates were incubated at 37C and 5% CO2 for 24hr, 1uL of 10.0nM (final concentration) ICI-182,780 or assay buffer was added using two separate tips of Flying Reagent Dispenser (FRD, Aurora Discovery, San Diego, CA). Then 23nL of compounds dissolved in DMSO at 15 concentrations and positive controls or DMSO only was transferred to the assay plates by a Pintool station (Wako, San Diego, CA). The assay plates were incubated at 37C and 5% CO2 for 22hr. After 21hr incubation at 37C, 1uL/well CellTiter-Fluor reagent (Promega Corporation, Madison, WI) was added to each well using FRD and after 1hr incubation at 37C and 5% CO2, the fluorescence signal was measured on ViewLux plate reader (PerkinElmer, Shelton, CT).
Potency is the fitted concentration of half-maximal effect.

Row | SMILES | Potency | activity change, negative = cytotoxicity
1 | Cl/C=C/Cl | inactive | 
2 | OC[C@@H](O)[C@H]1O[C@@H]2O[C@H](C(Cl)(Cl)Cl)O[C@@H]2[C@H]1O | inactive | 
3 | N#Cc1cccc(C#N)c1 | inactive | 
4 | c1ccc2c(c1)CCCC2 | inactive | 
5 | C=CC(=O)OCCCCCC(C)C | inactive | 
6 | OCC(O)CCl (stereo not given) | inactive | 
7 | CCCOC(=O)c1ccccc1C(=O)OCCC | inactive | 
8 | CNc1cnn(-c2cccc(C(F)(F)F)c2)c(=O)c1Cl | inactive | 
9 | N#CN=C(N)N | inactive | 
10 | COP(=S)(OC)SCN1C(=O)c2ccccc2C1=O | inactive | 
11 | Cc1ccc(N=C=O)cc1N=C=O | inactive | 
12 | NNc1ccccc1 | inactive | 
13 | CNC(=O)Oc1cccc2ccccc12 | inactive | 
14 | Cc1cccc(N)c1 | inactive | 
15 | CCCCCCCCCCCCCCCCCC(=O)O | inactive | 
16 | Cc1cccc(C)c1NC(=O)CN1CCCC1=O | inactive | 
17 | CCSC(=O)N1CCCCCC1 | inactive | 
18 | COc1nc(NC(C)C)nc(NC(C)C)n1 | inactive | 
19 | CC12CC1(C)C(=O)N(c1cc(Cl)cc(Cl)c1)C2=O (stereo not given) | inactive | 
20 | O=C(O)CCCc1ccc(N(CCCl)CCCl)cc1 |  | -13.5% (inactive)

Row | SMILES | Potency | activity change, negative = cytotoxicity
21 | Nc1ncc([N+](=O)[O-])s1 | 54.9 µM (active) and inactive | 
22 | C=CC#N | inactive | 
23 | CC(C)(C)C(=O)CCl | inactive | 
24 | COP(=S)(OC)Oc1ccc(SC)c(C)c1 | inactive | 
25 | C[C@]12CC[C@H](O)CC1=CC[C@@H]1[C@@H]2CC[C@]2(C)C(=O)CC[C@@H]12 | inactive | 
26 | C=CC(=O)OCC(CC)CCCC (stereo not given) | inactive | 
27 | Cl[C@H]1OCCO[C@@H]1Cl | inactive | 
28 | Sc1ccccc1 | inactive | 
29 | CC(=O)/C=C/c1ccccc1 | inactive | 
30 | Nc1cc(Cl)cc(Cl)c1 | inactive | 
31 | Nc1nc(N)nc(NC2CC2)n1 | inactive | 
32 | CC(C)c1cccc(C(C)C)c1O | inactive | 
33 | ClC(Cl)c1ccccc1 | inactive | 
34 | CCOc1ccc(N)cc1 | inactive | 
35 | Oc1c(Br)cc(Br)cc1Br | inactive | 
36 | C[C@H]1C(=O)O[C@@H]2CCN3CC=C(COC(=O)[C@](C)(O)[C@]1(C)O)[C@H]23 | inactive | 
37 | CN(C)NC(=O)CCC(=O)O | inactive | 
38 | CC(=O)C1CCOC1=O (stereo not given) | inactive | 
39 | CCNc1nc(Cl)nc(NC(C)C)n1 | inactive | 
40 | O=P1(NCCCl)OCCCN1CCCl (stereo not given) | inactive | 
